Legend:
[1] = tested on: Epidermal growth factor receptor (Homo sapiens), P00533 [T790M]; conditions: at 1 µM
[2] = tested on: Epidermal growth factor receptor (Homo sapiens), P00533 [L858R,T790M]; conditions: at 0.1 µM
[3] = tested on: Epidermal growth factor receptor (Homo sapiens), P00533 [L858R,T790M]; conditions: at 1 µM
[4] = biological target: Ephrin type-A receptor 2 (Homo sapiens) (UniProt P29317); conditions: at 0.1 µM
[5] = biological target: Ephrin type-A receptor 2 (Homo sapiens) (UniProt P29317); conditions: at 1 µM
[6] = biological target: T1, Ephrin type-A receptor 3 (Homo sapiens) (UniProt P29320); conditions: at 0.1 µM
T1 sequence (whole entry): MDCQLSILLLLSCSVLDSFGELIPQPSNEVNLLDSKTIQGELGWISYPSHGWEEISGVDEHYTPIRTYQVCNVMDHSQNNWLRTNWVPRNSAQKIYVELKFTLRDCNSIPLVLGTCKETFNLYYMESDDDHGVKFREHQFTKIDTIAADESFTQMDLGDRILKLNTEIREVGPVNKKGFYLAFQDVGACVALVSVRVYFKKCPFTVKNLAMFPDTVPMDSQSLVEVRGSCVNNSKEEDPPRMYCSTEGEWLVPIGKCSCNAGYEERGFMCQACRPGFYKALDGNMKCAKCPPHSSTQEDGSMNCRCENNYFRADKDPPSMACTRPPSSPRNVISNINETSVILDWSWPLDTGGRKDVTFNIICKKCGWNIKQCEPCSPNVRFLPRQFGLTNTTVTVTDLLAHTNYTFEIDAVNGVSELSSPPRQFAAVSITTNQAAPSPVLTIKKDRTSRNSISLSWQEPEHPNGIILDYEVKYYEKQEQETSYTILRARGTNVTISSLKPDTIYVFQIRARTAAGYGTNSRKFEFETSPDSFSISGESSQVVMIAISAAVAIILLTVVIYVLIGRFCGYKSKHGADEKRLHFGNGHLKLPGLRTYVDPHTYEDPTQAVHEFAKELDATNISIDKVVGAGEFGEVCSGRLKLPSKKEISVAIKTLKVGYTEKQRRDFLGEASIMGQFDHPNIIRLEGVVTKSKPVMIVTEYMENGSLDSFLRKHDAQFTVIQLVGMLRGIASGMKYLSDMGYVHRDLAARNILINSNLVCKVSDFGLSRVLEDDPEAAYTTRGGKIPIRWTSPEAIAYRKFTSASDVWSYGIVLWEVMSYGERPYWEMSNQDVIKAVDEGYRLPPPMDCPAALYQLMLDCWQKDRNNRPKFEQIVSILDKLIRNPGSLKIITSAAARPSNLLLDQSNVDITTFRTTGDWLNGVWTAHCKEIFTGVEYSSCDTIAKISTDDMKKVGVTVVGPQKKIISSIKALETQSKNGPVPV

[7] = biological target: T1, Ephrin type-A receptor 3 (Homo sapiens); conditions: at 1 µM
[8] = biological target: Ephrin type-A receptor 4 (Homo sapiens) (UniProt P54764); conditions: at 0.1 µM
Ephrin type-A receptor 4 (Homo sapiens), sequence (P54764 whole entry): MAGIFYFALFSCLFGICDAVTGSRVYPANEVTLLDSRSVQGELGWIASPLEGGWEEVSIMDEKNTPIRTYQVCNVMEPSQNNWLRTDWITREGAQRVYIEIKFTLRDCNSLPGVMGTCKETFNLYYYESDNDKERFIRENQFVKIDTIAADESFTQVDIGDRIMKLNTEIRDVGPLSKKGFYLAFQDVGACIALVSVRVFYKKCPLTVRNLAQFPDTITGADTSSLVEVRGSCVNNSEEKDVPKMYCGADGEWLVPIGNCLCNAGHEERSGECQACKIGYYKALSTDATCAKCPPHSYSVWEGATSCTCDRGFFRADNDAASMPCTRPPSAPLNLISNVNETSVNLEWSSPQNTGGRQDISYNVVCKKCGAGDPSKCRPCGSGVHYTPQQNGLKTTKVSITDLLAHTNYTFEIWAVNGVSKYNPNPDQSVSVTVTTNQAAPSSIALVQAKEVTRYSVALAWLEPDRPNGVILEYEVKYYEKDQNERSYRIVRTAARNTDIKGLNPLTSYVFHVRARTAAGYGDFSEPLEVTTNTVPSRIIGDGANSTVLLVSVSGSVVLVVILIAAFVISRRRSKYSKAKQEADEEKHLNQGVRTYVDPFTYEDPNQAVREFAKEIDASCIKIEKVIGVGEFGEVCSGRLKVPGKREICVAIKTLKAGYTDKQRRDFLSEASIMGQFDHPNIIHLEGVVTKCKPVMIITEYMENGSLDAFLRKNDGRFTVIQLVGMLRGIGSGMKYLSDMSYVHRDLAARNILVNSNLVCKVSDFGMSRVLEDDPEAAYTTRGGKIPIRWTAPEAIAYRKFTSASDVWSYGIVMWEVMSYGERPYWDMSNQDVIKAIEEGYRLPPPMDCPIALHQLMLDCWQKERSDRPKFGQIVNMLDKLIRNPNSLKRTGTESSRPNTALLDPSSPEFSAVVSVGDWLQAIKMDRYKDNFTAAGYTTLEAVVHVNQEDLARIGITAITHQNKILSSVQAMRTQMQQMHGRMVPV

[9] = biological target: Ephrin type-A receptor 4 (Homo sapiens) (UniProt P54764); conditions: at 1 µM
[10] = biological target: T2, Ephrin type-B receptor 2 (Homo sapiens) (UniProt P29323); conditions: at 0.1 µM
T2 sequence (whole entry): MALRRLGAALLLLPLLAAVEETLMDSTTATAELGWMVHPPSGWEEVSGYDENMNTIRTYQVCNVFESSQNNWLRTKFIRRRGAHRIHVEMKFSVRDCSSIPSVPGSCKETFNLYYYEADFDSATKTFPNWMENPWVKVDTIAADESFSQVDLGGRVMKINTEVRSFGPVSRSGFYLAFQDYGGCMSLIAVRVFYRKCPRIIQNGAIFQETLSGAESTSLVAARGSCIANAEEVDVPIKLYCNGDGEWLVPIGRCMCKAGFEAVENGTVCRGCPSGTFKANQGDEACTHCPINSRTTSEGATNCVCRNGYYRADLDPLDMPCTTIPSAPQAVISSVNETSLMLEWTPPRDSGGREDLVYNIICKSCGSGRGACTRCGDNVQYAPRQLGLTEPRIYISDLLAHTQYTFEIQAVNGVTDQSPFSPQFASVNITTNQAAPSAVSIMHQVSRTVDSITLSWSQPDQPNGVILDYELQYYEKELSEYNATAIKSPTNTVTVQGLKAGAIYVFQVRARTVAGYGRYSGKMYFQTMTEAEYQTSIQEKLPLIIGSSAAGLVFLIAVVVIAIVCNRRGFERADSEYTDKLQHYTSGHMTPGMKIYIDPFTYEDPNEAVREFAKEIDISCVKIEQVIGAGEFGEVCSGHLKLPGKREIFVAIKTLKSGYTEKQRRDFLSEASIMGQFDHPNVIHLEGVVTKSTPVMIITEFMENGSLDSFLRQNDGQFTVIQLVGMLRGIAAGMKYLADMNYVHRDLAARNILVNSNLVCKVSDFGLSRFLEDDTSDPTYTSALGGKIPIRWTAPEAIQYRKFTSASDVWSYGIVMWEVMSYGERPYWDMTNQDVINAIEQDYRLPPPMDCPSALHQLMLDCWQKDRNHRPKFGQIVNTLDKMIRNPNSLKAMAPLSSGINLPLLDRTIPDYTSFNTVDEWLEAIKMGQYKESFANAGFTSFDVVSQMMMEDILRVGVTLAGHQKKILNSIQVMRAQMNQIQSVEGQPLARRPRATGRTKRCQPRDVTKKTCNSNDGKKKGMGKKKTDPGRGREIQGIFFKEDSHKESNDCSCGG

[11] = biological target: T2, Ephrin type-B receptor 2 (Homo sapiens); conditions: at 1 µM
[12] = biological target: T3, Ephrin type-B receptor 3 (Homo sapiens) (UniProt P54753); conditions: at 0.1 µM
T3 sequence (whole entry): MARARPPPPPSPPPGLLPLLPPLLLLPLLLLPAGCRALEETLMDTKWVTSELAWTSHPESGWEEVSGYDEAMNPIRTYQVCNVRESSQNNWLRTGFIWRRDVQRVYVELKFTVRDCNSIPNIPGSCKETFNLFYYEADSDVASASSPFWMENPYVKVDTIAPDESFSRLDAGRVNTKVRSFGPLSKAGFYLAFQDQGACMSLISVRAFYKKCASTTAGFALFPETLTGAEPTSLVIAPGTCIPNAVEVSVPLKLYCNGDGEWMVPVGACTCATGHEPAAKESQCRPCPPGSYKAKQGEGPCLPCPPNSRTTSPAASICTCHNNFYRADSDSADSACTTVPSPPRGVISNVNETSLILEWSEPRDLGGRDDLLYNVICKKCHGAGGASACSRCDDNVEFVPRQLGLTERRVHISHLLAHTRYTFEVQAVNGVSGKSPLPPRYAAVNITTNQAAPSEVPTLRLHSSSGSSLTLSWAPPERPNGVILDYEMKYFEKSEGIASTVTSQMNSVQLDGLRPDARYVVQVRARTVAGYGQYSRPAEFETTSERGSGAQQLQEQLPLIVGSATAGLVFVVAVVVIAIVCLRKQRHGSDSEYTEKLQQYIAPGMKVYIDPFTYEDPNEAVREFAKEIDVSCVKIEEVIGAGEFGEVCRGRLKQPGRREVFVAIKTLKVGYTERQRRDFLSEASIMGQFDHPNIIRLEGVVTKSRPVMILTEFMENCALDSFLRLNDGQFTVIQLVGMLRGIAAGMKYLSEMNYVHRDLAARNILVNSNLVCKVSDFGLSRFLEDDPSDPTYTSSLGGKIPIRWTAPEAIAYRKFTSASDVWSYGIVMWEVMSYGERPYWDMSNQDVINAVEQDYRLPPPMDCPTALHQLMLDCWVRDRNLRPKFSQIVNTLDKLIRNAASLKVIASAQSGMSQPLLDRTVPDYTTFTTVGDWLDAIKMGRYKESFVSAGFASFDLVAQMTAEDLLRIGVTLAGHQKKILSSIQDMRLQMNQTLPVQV

[13] = biological target: T3, Ephrin type-B receptor 3 (Homo sapiens); conditions: at 1 µM
[14] = biological target: T4, Ephrin type-B receptor 4 (Homo sapiens) (UniProt P54760); conditions: at 0.1 µM
T4 sequence (whole entry): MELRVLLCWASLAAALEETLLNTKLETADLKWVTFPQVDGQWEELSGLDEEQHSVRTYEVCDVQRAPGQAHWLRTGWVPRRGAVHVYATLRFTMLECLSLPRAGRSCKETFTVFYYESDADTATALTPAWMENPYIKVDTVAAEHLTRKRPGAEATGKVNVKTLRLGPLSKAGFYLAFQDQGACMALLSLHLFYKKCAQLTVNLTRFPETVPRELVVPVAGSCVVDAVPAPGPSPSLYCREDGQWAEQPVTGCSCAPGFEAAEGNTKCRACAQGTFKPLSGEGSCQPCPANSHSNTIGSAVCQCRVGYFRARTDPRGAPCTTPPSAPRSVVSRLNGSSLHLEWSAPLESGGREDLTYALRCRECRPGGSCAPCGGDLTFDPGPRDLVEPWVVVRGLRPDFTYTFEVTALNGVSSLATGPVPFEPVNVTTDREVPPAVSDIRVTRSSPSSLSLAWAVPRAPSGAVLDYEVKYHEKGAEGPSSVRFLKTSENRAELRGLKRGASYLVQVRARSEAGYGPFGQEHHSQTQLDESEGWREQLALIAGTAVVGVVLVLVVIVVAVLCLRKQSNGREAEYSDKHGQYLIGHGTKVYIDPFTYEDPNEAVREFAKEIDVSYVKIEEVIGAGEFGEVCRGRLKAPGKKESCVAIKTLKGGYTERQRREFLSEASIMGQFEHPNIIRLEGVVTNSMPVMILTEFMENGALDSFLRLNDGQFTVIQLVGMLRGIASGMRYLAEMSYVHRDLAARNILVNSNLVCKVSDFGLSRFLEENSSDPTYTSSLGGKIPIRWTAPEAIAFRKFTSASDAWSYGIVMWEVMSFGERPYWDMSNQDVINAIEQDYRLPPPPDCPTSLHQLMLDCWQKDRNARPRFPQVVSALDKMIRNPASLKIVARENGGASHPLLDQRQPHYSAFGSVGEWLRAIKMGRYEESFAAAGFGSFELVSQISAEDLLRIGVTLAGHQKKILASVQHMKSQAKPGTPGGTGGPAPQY

[15] = biological target: T4, Ephrin type-B receptor 4 (Homo sapiens); conditions: at 1 µM
[16] = biological target: Receptor tyrosine-protein kinase erbB-2 (Homo sapiens) (UniProt P04626); conditions: at 0.1 µM
[17] = biological target: Receptor tyrosine-protein kinase erbB-2 (Homo sapiens) (UniProt P04626); conditions: at 1 µM
[18] = biological target: Receptor tyrosine-protein kinase erbB-4 (Homo sapiens) (UniProt Q15303); conditions: at 0.1 µM
Receptor tyrosine-protein kinase erbB-4 (Homo sapiens), sequence (Q15303 whole entry): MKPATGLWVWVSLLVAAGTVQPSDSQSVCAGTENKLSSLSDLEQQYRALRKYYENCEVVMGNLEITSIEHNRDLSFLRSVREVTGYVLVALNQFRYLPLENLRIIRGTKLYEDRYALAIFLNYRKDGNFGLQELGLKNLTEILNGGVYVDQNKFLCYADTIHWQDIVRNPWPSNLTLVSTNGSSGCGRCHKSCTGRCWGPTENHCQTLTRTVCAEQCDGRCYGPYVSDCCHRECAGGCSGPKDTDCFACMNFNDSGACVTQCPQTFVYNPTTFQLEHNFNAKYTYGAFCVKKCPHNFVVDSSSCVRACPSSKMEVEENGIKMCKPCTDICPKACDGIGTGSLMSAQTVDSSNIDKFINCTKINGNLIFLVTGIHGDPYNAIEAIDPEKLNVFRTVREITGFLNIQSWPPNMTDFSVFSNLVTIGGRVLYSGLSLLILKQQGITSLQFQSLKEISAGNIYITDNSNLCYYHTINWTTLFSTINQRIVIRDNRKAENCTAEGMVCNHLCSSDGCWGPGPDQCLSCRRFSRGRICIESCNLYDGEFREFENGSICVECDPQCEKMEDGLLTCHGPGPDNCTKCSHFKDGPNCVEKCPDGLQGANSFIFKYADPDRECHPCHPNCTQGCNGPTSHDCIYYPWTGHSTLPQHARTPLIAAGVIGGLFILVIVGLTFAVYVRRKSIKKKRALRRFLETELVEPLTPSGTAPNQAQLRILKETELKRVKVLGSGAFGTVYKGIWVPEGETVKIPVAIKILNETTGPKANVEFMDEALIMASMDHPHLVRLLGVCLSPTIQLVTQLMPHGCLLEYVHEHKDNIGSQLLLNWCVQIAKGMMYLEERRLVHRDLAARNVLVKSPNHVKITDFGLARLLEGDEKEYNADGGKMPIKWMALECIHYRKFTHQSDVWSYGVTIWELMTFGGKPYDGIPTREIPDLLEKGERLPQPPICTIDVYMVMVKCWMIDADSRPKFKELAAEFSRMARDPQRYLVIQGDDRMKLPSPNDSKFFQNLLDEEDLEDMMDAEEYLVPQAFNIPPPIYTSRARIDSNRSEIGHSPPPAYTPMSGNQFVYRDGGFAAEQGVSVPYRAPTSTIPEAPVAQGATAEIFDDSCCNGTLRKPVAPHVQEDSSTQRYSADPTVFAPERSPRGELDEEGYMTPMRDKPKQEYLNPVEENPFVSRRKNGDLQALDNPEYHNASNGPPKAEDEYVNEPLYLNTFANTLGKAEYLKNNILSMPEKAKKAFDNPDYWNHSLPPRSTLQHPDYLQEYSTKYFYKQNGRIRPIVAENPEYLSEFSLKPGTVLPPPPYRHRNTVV

[19] = biological target: Receptor tyrosine-protein kinase erbB-4 (Homo sapiens) (UniProt Q15303); conditions: at 1 µM
[20] = biological target: Tyrosine-protein kinase Fer (Homo sapiens) (UniProt P16591); conditions: at 0.1 µM;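 further: reported figures are averaged percent inhibition of FER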
Tyrosine-protein kinase Fer (Homo sapiens), sequence (P16591 whole entry, looked up): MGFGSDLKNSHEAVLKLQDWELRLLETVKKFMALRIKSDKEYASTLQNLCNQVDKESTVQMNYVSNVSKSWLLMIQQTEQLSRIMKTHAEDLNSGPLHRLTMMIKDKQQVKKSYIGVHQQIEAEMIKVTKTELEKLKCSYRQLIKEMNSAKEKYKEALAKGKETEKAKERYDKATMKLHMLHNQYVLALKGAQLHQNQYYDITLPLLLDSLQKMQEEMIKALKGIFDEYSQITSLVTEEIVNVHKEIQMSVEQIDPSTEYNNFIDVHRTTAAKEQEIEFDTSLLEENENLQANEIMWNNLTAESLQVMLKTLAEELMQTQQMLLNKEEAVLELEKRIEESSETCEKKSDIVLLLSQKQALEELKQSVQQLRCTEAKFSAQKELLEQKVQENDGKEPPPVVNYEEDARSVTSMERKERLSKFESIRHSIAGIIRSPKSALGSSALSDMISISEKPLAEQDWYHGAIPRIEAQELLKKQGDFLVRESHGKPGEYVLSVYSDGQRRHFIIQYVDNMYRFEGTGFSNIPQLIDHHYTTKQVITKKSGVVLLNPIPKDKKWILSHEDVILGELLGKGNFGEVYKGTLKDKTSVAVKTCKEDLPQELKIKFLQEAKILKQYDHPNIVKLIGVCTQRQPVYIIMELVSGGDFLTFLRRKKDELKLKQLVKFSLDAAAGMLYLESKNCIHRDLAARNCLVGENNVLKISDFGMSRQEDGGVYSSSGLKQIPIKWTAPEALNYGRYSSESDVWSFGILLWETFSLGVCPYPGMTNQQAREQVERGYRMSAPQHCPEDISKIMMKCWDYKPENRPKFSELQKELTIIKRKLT

Ephrin type-A receptor 2 (Homo sapiens), sequence (P29317 whole entry): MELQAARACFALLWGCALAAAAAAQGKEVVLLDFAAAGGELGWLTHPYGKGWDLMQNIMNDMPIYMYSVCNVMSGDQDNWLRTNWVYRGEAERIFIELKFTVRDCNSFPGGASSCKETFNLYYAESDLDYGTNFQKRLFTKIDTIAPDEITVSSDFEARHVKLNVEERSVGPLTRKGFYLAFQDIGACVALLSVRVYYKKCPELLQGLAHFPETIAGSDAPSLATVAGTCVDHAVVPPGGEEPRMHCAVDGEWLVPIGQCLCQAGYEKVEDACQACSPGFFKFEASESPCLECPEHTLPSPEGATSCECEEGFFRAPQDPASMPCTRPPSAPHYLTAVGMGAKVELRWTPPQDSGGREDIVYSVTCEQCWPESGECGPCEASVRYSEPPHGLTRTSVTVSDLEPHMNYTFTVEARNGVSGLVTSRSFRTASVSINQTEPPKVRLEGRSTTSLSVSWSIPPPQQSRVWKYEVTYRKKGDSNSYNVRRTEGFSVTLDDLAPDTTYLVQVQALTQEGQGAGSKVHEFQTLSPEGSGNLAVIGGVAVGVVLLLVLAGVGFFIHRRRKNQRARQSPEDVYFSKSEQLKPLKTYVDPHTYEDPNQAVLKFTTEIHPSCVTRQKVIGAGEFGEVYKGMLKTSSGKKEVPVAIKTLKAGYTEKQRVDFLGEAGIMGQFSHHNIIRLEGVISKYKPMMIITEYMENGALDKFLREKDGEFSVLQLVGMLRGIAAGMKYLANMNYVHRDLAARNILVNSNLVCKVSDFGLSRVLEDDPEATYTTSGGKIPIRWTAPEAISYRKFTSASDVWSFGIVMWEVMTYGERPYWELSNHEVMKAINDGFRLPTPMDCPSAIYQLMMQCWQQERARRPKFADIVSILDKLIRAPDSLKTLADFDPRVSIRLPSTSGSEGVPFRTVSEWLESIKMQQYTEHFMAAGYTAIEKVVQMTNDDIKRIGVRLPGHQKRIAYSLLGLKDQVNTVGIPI

COc1cc(Nc2ncc(-c3ccccc3)o2)cc(OC)c1
inhibition [1]: 1.99%
inhibition [2]: 0.93%
inhibition [3]: 0.21%
inhibition [4]: 2.21%
inhibition [5]: 2.39%
inhibition [6]: 3.02%
inhibition [7]: 8.57%
inhibition [8]: 8.98%
inhibition [9]: 13.7%
inhibition [10]: 8.98%
inhibition [11]: 11.5%
inhibition [12]: 3.34%
inhibition [13]: 3.15%
inhibition [14]: 1.28%
inhibition [15]: 4.64%
inhibition [16]: 2.1%
inhibition [17]: 3.72%
inhibition [18]: 9.38%
inhibition [19]: 14.6%
inhibition [20]: 0.58%

COc1ccc(-c2nn3ncccc3c2-c2ccnc(Nc3ccc(F)c(F)c3)n2)cc1
inhibition [1]: 6.23%
inhibition [2]: 3.78%
inhibition [3]: 8.64%
inhibition [4]: 2.87%
inhibition [5]: -0.08%
inhibition [6]: 3.49%
inhibition [7]: 6.3%
inhibition [8]: 8.99%
inhibition [9]: 16.4%
inhibition [10]: 7.75%
inhibition [11]: 18.6%
inhibition [12]: 4.77%
inhibition [13]: 3.59%
inhibition [14]: 1.49%
inhibition [15]: 7.6%
inhibition [16]: 4.95%
inhibition [17]: 5.88%
inhibition [18]: 27.1%
inhibition [19]: 71.3%
inhibition [20]: 4.09%

CCS(=O)(=O)c1ccc(OC)c(Nc2ncc(-c3cccc(C(C)=O)c3)o2)c1
inhibition [1]: 4.71%
inhibition [2]: 1.19%
inhibition [3]: 7.18%
inhibition [4]: 3.84%
inhibition [5]: 2.23%
inhibition [6]: 3.51%
inhibition [7]: 6.85%
inhibition [8]: 9.55%
inhibition [9]: 16.9%
inhibition [10]: 9.45%
inhibition [11]: 21.8%
inhibition [12]: 3.26%
inhibition [13]: 5.98%
inhibition [14]: 1.8%
inhibition [15]: 6.82%
inhibition [16]: 2.14%
inhibition [17]: 6.11%
inhibition [18]: 7.58%
inhibition [19]: 11.1%
inhibition [20]: 1.02%

— ChEMBL document CHEMBL1961873, “Compounds: GSK PKIS; Assays: Nanosyn kinase panel” (2012)
